# Inconclusive results are not listed. Activity calls are given as the source filed them. The call rests on the fitted dose curve; in most records, active means well fitted curve in the direction sought with a large enough effect; inconclusive means small, poorly fitted or top-dose-only effect, or another doubt; inactive means no such curve, though single readings can be large; an effect the other way counts as inactive or inconclusive.
# Tests used:
# [1] = Quantitative High-Throughput drug screen in 47 multiple myeloma cell lines against the NCATS MIPE library collection: FR4_PLB cell viability assay (AID 1918924; further: nearly all actives have a fitted effect of over 35% in size; further: potency means the concentration at half of the fitted maximal effect)
# Procedure, shortened: (§1)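 We plated 500 myeloma cells per well, pinned in MIPE 4.0 compounds, and incubated for 48 hours at 37C. ATP was then quantified with CellTiter-Glo, with DMSO and media-only wells defining 100% and 0%.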
# [2] = Quantitative High-Throughput drug screen in 47 multiple myeloma cell lines against the NCATS MIPE library collection: Delta47_JCRB cell viability assay (AID 1918925; further: nearly all actives have a fitted effect of over 45% in size; further: potency means the concentration at half of the fitted maximal effect)
# Procedure, shortened: (§2)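 Approved and investigational drugs from MIPE 4.0 were added by pin tool to 500 cells per well. After 48 hours at 37C, ATP-based CellTiter-Glo luminescence indicated remaining viability.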
# [3] = Quantitative High-Throughput drug screen in 47 multiple myeloma cell lines against the NCATS MIPE library collection: EJM_DSMZ cell viability assay (AID 1918926; further: nearly all actives have a fitted effect of over 30% in size; further: potency means the concentration at half of the fitted maximal effect)
# Procedure, shortened: as §2
# [4] = Quantitative High-Throughput drug screen in 47 multiple myeloma cell lines against the NCATS MIPE library collection: AMO1_DSMZ cell viability assay (AID 1918927; further: nearly all actives have a fitted effect of over 30% in size; further: potency means the concentration at half of the fitted maximal effect)
# Procedure, shortened: as §2
# [5] = Quantitative High-Throughput drug screen in 47 multiple myeloma cell lines against the NCATS MIPE library collection: ARP1_JJKsccF8 cell viability assay (AID 1918928; further: nearly all actives have a fitted effect of over 40% in size; further: potency means the concentration at half of the fitted maximal effect)
# Procedure, shortened: (§3)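 CellTiter-Glo luminescence after 48 h exposure gives viability, scaled between DMSO-only (100%) and media-only (0%) controls. Library compounds are pinned onto 500 myeloma cells per well, incubated at 37C with 5% CO2.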
# [6] = Quantitative High-Throughput drug screen in 47 multiple myeloma cell lines against the NCATS MIPE library collection: ARD_JJKsccE7 cell viability assay (AID 1918929; further: potency means the concentration at half of the fitted maximal effect)
# Procedure, shortened: as §2
# [7] = Quantitative High-Throughput drug screen in 47 multiple myeloma cell lines against the NCATS MIPE library collection: Karpas620_DSMZ cell viability assay (AID 1918959); further: nearly all actives have a fitted effect of over 30% in size; further: potency means the concentration at half of the fitted maximal effect
# Procedure, shortened: as §1
# [8] = Quantitative High-Throughput drug screen in 47 multiple myeloma cell lines against the NCATS MIPE library collection: KMM1_JCRB cell viability assay (AID 1918960); further: nearly all actives have a fitted effect of over 30% in size; further: potency means the concentration at half of the fitted maximal effect
# Procedure, shortened: as §3
# [9] = Quantitative High-Throughput drug screen in 47 multiple myeloma cell lines against the NCATS MIPE library collection: Karpas417_ECACC cell viability assay (AID 1918961); settings: Karpas417 myeloma viability, CellTiter-Glo ATP luminescence, 48 h; viability (% of DMSO): at 45.8 µM (top of the series); further: potency means the concentration at half of the fitted maximal effect
# Procedure, shortened: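 Viability readout: CellTiter-Glo luminescence following 5 min room-temperature incubation with reagent. Prior exposure: 48 h, 37C, humidified 5% CO2, 500 cells per well.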
# [10] = Primary redox qHTS assay for identification of artifact compounds. (AID 1845223)
# Procedure, shortened: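 Redox-cycling detection via DTT (250 uM final) oxidation coupled to Amplex Red (25 uM)/HRP (250 mU/mL) in HBSS. 15 min preincubation plus 30 min after DTT, room temperature. Ex/Em 525/598 nm; 4-parameter Hill fit against DMSO and 10 uM DA3003.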
SMILES,Potency [1],Potency [2],Potency [3],Potency [4],Potency [5],Potency [6],Potency [7],Potency [8],Potency [9],Potency [10]
CCOC(=O)C1=C(C)NC(=S)NC1c1cccc(O)c1 (stereo not drawn),0.0187 µM (active),0.0166 µM (active),0.0469 µM (active),0.662 µM (active),0.105 µM (active),0.833 µM (active),,,,
C=C1C(=O)O[C@H]2[C@@H]1CCC(C)=CCC[C@@]1(C)O[C@@H]21,4.69 µM (active),2.35 µM (active),5.26 µM (active),3.32 µM (active),4.69 µM (active),2.96 µM (active),,,,
CC(C)OC(=O)[C@H](C)N[P@](=O)(OC[C@H]1O[C@@H](n2ccc(=O)[nH]c2=O)[C@](C)(F)[C@H]1O)Oc1ccccc1,inactive,inactive,inactive,inactive,inactive,inactive,inactive,inactive,,
C=CC(=O)Nc1cc(NC(=O)c2ccc(C)c(NC(=O)c3ccno3)c2)cc(C(F)(F)F)c1,26.4 µM (active),9.35 µM (active),16.6 µM (active),5.26 µM (active),16.6 µM (active),5.9 µM (active),8.33 µM (active),5.9 µM (active),,
CCC(C=C[C@@H]1OC(=O)C=C[C@H]1C)=C[C@H](C)CC=CC(C)=C[C@@H](C)C(=O)[C@@H](C)[C@H](O)[C@@H](C)CC(C)=CC(=O)O,0.0311 µM (active),0.022 µM (active),0.0277 µM (active),0.0349 µM (active),0.0277 µM (active),0.0349 µM (active),0.0124 µM (active),0.022 µM (active),,
C=C(C)[C@@H]1CC[C@]2(C(=O)O)CC[C@]3(C)[C@H](CC[C@@H]4[C@@]5(C)CC[C@H](O)C(C)(C)[C@@H]5CC[C@]43C)[C@@H]12,inactive,inactive,inactive,inactive,inactive,inactive,inactive,inactive,,
COc1cccc2c1C(=O)c1c(O)c3c(c(O)c1C2=O)C[C@@](O)(C(=O)CO)C[C@H]3O[C@H]1C[C@H](N)[C@H](O)[C@H](C)O1,0.264 µM (active),0.148 µM (active),0.209 µM (active),1.05 µM (active),0.332 µM (active),2.96 µM (active),1.05 µM (active),1.87 µM (active),,
CCc1cnn2c(NCc3ccc[n+]([O-])c3)cc(N3CCCC[C@@H]3CCO)nc12,0.0187 µM (active),0.0332 µM (active),0.0187 µM (active),0.0235 µM (active),0.0264 µM (active),0.0235 µM (active),0.0332 µM (active),0.0148 µM (active),0.0209 µM (active),
CCOC(=O)N1CCN([N+]([O-])=NOc2ccc([N+](=O)[O-])cc2[N+](=O)[O-])CC1,5.9 µM (active),1.48 µM (active),2.64 µM (active),10.5 µM (active),2.96 µM (active),5.9 µM (active),5.26 µM (active),10.5 µM (active),,
C#C[C@]1(O)CC[C@@H]2[C@@H]3CCc4cc(O)ccc4[C@H]3CC[C@@]21C,16.6 µM (active),7.43 µM (active),6.62 µM (active),16.6 µM (active),23.5 µM (active),18.7 µM (active),,,,
C=CCNC1=C2C[C@@H](C)C[C@H](OC)[C@@H](O)[C@@H](C)C=C(C)[C@H](OC(N)=O)[C@@H](OC)C=CC=C(C)C(=O)NC(=CC1=O)C2=O,0.662 µM (active),1.05 µM (active),4.18 µM (active),0.0935 µM (active),0.148 µM (active),0.0935 µM (active),1.87 µM (active),,,
CC(C)(O)[C@H]1CC[C@@](C)([C@H]2[C@@H](O)C[C@@]3(C)[C@@H]4C[C@H](O[C@@H]5O[C@H](CO)[C@@H](O)[C@H](O)[C@@H]5O)[C@H]5C(C)(C)[C@@H](O[C@@H]6OC[C@@H](O)[C@H](O)[C@@H]6O)CC[C@@]56C[C@@]46CC[C@]23C)O1,inactive,inactive,inactive,inactive,inactive,inactive,inactive,,,
O=C1NC(=O)C(=Cc2ccc3nccc(-c4ccncc4)c3c2)S1,0.332 µM (active),0.0332 µM (active),0.662 µM (active),0.372 µM (active),0.0833 µM (active),0.118 µM (active),0.296 µM (active),0.132 µM (active),,
COc1cc(C)c(Sc2cnc(NC(=O)c3ccc(CNC(C)C(C)(C)C)cc3)s2)cc1C(=O)N1CCN(C(C)=O)CC1 (stereo not drawn),20.9 µM (active),2.09 µM (active),18.7 µM (active),5.26 µM (active),16.6 µM (active),4.69 µM (active),8.33 µM (active),,,
CCC(C(=O)O)C1CCC(C)C(C(C)C(O)C(C)C(=O)C(CC)C2OC3(C=CC(O)[C@@]4(CC[C@](C)(C5CC[C@@](O)(CC)C(C)O5)O4)O3)C(C)CC2C)O1 (stereo partly drawn),16.6 µM (active),4.69 µM (active),5.9 µM (active),0.132 µM (active),1.87 µM (active),0.209 µM (active),,,,
CN(CC(=O)N(Cc1ccc(C2CCCCC2)cc1)c1ccc(C(=O)O)c(O)c1)S(=O)(=O)c1c(F)c(F)c(F)c(F)c1F,20.9 µM (active),5.9 µM (active),18.7 µM (active),5.26 µM (active),23.5 µM (active),11.8 µM (active),2.96 µM (active),10.5 µM (active),,
CC1=C(C(=O)Nc2cc3cn[nH]c3cc2F)C(c2ccc(Cl)cc2F)N=C(c2ccnc(Cl)c2)N1 (stereo not drawn),,,,14.8 µM (active),,20.9 µM (active),18.7 µM (active),20.9 µM (active),,inactive

# From PubChem BioAssay (NCATS)
